“And” between values parts separate entries of the source, which are not always exact repeats. Identical values can stand only once. The campaign covered roughly 370,000 compounds. About 6,800 (1.8%) were called active. This is one part of a sample in which actives are shown more often than they occur. Unmarked numbers belong to inactive results.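 Rule for the calls: active = activation above a cutoff set at the mean of all screened compounds plus 3 SD (cut at about 10% in these data); inactive = the rest.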
tested on: Nuclear hormone receptor DAF-12 (Heterodera glycines), GAL4 fusion; assay: hgDAF-12 GAL4 fusion reporter activation – cell-based, luminescence, HEK293, UAS-luciferase, primary screen (AID 687014); details: HEK293 GAL4-hgDAF12 UAS-luciferase reporter, agonist luminescence; at 6.8 µM; stronger effect = higher value; normalized to butyrate control;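 note: 0% = DMSO wells and 100% = sodium butyrate wells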

SMILES	activation
CCOC(=O)c1c(Cc2ccc(Cl)cc2)c[nH]c1C	12.8% (active)
Cc1ccc(-c2nc3ccccc3[nH]2)cc1N	12.8% (active)
CC(CCN1CCC(C(O)(c2ccccc2)c2ccccc2)CC1)Oc1ccc(C(F)(F)F)cc1 (stereo unspecified)	0.45%
CN(C)Cc1cn(-c2ccc(-c3noc4c3C(=O)N(CC(=O)N3CCOCC3)CC4)cc2)nn1	-1.17%
CCOC(=O)N1CCN(C(=O)C[C@H]2C[C@@]3(C(=O)OC)C(=C[C@H](C(C)(C)C)O[C@@H]3C)N(Cc3ccc(Cl)cc3Cl)C2=O)CC1	0%
O=C(NCCS(=O)(=O)c1ccc(Br)cc1)c1ccccc1Cl	2.39%
CC(C)Cc1cc(C(=O)NCCc2ccccc2)no1	13% (active)
COC(=O)Cc1nnn2c1[C@H](C)[C@H](c1ccccc1[N+](=O)[O-])OCC2	-0.34%
CC(C)c1cc(NCc2ccccn2)n2c(nc3ccccc32)c1C#N	3.15%
COc1ccc(S(=O)(=O)N2CCCC2CNC(=O)C(=O)NC2CC2)cc1 (stereo unspecified)	0.71%
O=C(NCc1ccccc1)[C@H]1CCCN1C(=O)[C@@H]1CCCN1C(=O)c1ccc(Cl)cc1Cl	5.91%
COc1ccc(CCC(=O)OCC(=O)Nc2ccc(C)c(S(=O)(=O)N(C)C)c2)cc1	-1.79%
CC(C)[C@H]1COCCS(=O)(=O)N1Cc1ccccc1-c1cccc2c1sc1ccccc12	2.06%
Cc1cccc(NC(=O)Nc2ccc3c(c2)OCO3)n1	14.2% (active)
CCN(CC)S(=O)(=O)c1ccc(NC(=O)CN(c2cccc(F)c2)S(C)(=O)=O)cc1	-0.33%
CC1CCCCC1NC(=O)Cn1c(=O)cnc2ccccc21 (stereo unspecified)	-0.26%
Cc1cc(OC(=O)NCCc2ccc(F)cc2)ccc1F	0.78%
O=C(O)Cc1csc(-c2cccc(Oc3ccccc3)c2)n1	2.98% and 2.42%
C[C@H]1[C@H](c2ccccc2)Oc2cc(Br)ccc2S(=O)(=O)N1Cc1cccc(F)c1	-2.03%
Cc1cnc(NC(=O)Cn2cnc3c2c(=O)n(C)c(=O)n3C)s1	-0.21%
COC(=O)[C@H](CC(C)C)NS(=O)(=O)c1c(F)cccc1F	-0.44%
O=C(NCCc1c[nH]c2ccccc12)c1cc2ccccc2oc1=O	14.6% (active)
CCOc1ccc(-n2c(SCC(=O)Nc3cc(C)c(NC(=O)c4ccccc4)cc3OC)nnc2-c2cccc(Cl)c2)cc1	-2.83%
Cc1cccc(N2C(=O)SC(N(CC(=O)O)c3cccc(C)c3)C2=O)c1 (stereo unspecified)	2.06%
Cc1ccc(-n2ncc3c(=O)n(-c4ccc(C)c(C)c4)c(-c4ccco4)nc32)cc1	3.84%
Clc1ccc(-n2c(SC/C=C/c3ccccc3)nnc2-c2ccco2)cc1	-0.13%

Source: PubChem BioAssay AID687014 (The Scripps Research Institute Molecular Screening Center, 2013)
